High-throughput results: PubChem, National Center for Advancing Translational Sciences (NCATS)
In the library only some 19% were active in any assay of this set; here they are far more common.
HT1080NT lethal = kills 2HG-producing HT-1080-NT fibrosarcoma cells | HT-1080-NT fibrosarcoma viability, CellTiter-Glo ATP luminescence, 48 h | Potency, µM (top dose mostly 46.1 µM), for the others: at the top dose activity, negative = less viability, usual class: cytotoxic | actives 1.6% (n = 360,000) | AID 686970;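 note: NT is the 2HG producing partner of a matched IDH1 knockdown line; 0% = DMSO-treated cells and -100% = media-only wells without cells; nearly all actives have a fitted effect of over 55% in size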
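Viability by CellTiter-Glo luminescence after 48 h compound exposure at 37C of HT-1080-NT cells (750/well, RPMI, 5% FBS). % activity scaled between DMSO wells and medium-only wells, then curve-fitted and categorized by curve class.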
KB-V1 MDR tox = kills drug-selected multidrug resistant KB-V1 cells. KB-V1 MDR cells viability, CellTiter-Glo, 72 h. Potency, µM (titrated, usually from 46.1 µM), hits mostly cytotoxic. actives 3.4% (n = 400,000). AID 1347076; note: nearly all actives have a fitted effect of over 60% in size
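KB-V1 MDR subline cells in DMEM (phenol-red free, 10% FBS) exposed to compounds in qHTS concentration series for 72 h at 37 degrees C. Viability read by CellTiter-Glo luminescence; concentration-effect curves fitted after normalization and correction.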
HT1080 IDH1KD tx = kills HT-1080 cells with IDH1 knockdown. HT-1080 IDH1 knockdown viability, ATP luminescence, 48 h. Potency, µM (highest dose often 46.1 µM), inactives show at the top dose activity, negative = toxicity, most hits filed as cytotoxic. actives 2% (n = 360,000). AID 686971;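 note: 0% = DMSO wells and -100% = cell-free medium wells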
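HT-1080-IDH1KD cells (IDH1 knocked down), 750/well in RPMI with 5% FBS, treated with compound 48 h at 37 degrees C. Viability by CellTiter-Glo luminescence, normalised to DMSO and no-cell wells; concentration-response curves classed.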
TDP1 cell noCPT = qHTS for Inhibitors of human tyrosyl-DNA phosphodiesterase 1 (TDP1): qHTS in cells in absence of CPT. DT40 Tdp1-/- hTDP1 cells, no CPT, ATP luminescence, 48 h. Potency, µM (highest dose often 46.2 µM), for inactives: at the highest dose activity change, negative = growth inhibition, usual class: inhibitors. actives 15% (n = 420,000). AID 686978, 2013; note: nearly all actives have a fitted effect of over 55% in size
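Cells were dispensed at 400 per well, compounds added by pin tool, plates incubated ≥48 hr at 37 °C, then CellTiter-Glo added for 30 min at room temperature before luminescence reading. Line: DT40 Tdp1-/- complemented with hTDP1; camptothecin omitted.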
TDP1 cell CPT = growth inhibition of DT40 Tdp1-/-;hTDP1 cells with camptothecin (screen for TDP1 inhibitors) | chicken DT40 Tdp1-/-;hTDP1 cells + 20 nM CPT, ATP luminescence, 48 h | Potency, µM (titrated, usually from 46.2 µM), for inactives: at the top dose activity change, negative = growth inhibition, actives largely listed as inhibitors | actives 12% (n = 420,000); note: nearly all actives have a fitted effect of over 55% in size
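Chicken DT40 Tdp1-/- cells stably complemented with human TDP1 were seeded at 400 cells/well in medium containing 20 nM camptothecin, exposed to pin-transferred compounds, and grown at 37 °C for at least 48 hr. Viability was read as ATP luminescence.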
KB-3-1 cytotox = kills parental KB-3-1 adenocarcinoma cells; KB-3-1 viability, CellTiter-Glo ATP luminescence, 72 h; Potency, µM (highest dose often 46.1 µM), most hits filed as cytotoxic; actives 1.4% (n = 400,000); AID 1347075; note: nearly all actives have a fitted effect of over 60% in size
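72 h, 37 °C compound treatment of KB-3-1 parental cells; CellTiter-Glo added, 10 min, luminescence read. Data corrected against DMSO-only plates and normalized before curve fitting.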
Numbers without * were called inactive; i = inactive; ? = inconclusive; / = no result given; [ ] = remark or other dose. Calls come from the whole dose curve; as a rule, active = well fitted curve in the direction sought with a large enough effect; inconclusive = small, poorly fitted or top-dose-only effect, or another doubt; inactive = no such curve, though single readings can be large; an effect the other way counts as inactive or inconclusive. Unless noted, % is set by controls: 0 for no effect and ±100 for the full control effect; potency is the fitted concentration of half-maximal effect.

SMILES	HT1080NT lethal	KB-V1 MDR tox	HT1080 IDH1KD tx	TDP1 cell noCPT	TDP1 cell CPT	KB-3-1 cytotox
CCN(C(=O)C(NS(=O)(=O)c1cccc2nsnc12)c1ccccc1)c1ccccc1 (stereo unspecified)	/	i	/	23µM*	?	i
Cc1noc(/C=C/c2cccs2)c1S(=O)(=O)N1CCC(C(=O)NCc2ccccc2Cl)CC1	/	/	/	-28%	-1%	/
c1ccc(-n2c(SCC3CCCCO3)nnc2-c2cccs2)cc1 (stereo unspecified)	-11%	?	-7%	?	18µM*	i
COc1ccc(-c2nnc(N3CCCCC3)c3ccccc23)cc1	-1%	12µM*	-7%	18µM*	23µM*	?
O=c1cnnc(N/N=C/c2ccccn2)[nH]1	?	i	1.3µM*	3.3µM*	4.6µM*	?
Cc1[nH]cnc1C(=O)N/N=C/c1ccc([N+](=O)[O-])s1	-17%	?	-25%	10µM*	12µM*	?
CC(C)N(Cc1nc(-c2ccccc2)no1)C(=O)C(Cl)(Cl)Cl	-5%	i	-3%	-28%	3%	i
O=C(CSCC(=O)N1CCOCC1)Nc1nc(-c2ccc3c(c2)OCO3)cs1	-2%	i	-5%	-28%	-29%	i
COc1ccccc1NC(=O)Cn1c(=O)n(Cc2nc(-c3ccccc3)no2)c(=O)c2ccccc21	/	i	/	?	-28%	i
O=C(C1CCN(S(=O)(=O)Cc2ccccc2)CC1)N1CCN(c2ccc(F)cc2)CC1	/	/	/	?	23µM*	/
CCCc1nc2cccnc2n1C1CCN(C(=O)Cn2nccc2C)CC1	/	/	/	-19%	5%[9.04 µM]	/
CN(C)S(=O)(=O)c1cccc(C(=O)OCC(=O)Nc2sccc2C(N)=O)c1	-20%	i	-8%	21µM*	15µM*	i
CCn1c(=O)n(CC)c2cc(N3CCCC3)c(NC(=O)c3c(F)cccc3F)cc21	-1%	?	-5%	12µM*	?	?
Cc1nc(C(C)N(C)Cc2nc(-c3ccc4c(c3)OCO4)no2)c(C)s1 (stereo unspecified)	-2%	i	-6%	?	23µM*	i
O=C(CSc1nc(C2CC2)nc2ccccc12)Nc1ccccc1	-14%	i	1%	?	-6%	i
O=C(NC1CCCCC1)C1CC(=O)N(c2ccccc2)C1 (stereo unspecified)	30%	i	21%	-29%	-12%	?
CC(=O)c1nn(-c2cccc(Br)c2)cc1C(=O)c1ccccc1	?	i	?	-20%	-2%	i
O=C(OCc1cn([C@@H]2C[C@H](c3ccccc3)N(Cc3cccs3)C[C@H]2O)nn1)c1ccccc1	0%	i	5%	-27%	-12%	i
COCC(=O)N1CCC2(CCCN(Cc3ccc(C#N)cc3)C2)CC1	/	/	/	0%	4%	/
CN1C(=O)[C@H]2[C@@H](c3ccc(C(F)(F)F)cc3)N[C@]3(CCCN(CC4CCCCC4)C3=O)[C@H]2C1=O	-3%	i	4%	10µM*	21µM*	i
Cc1ccccc1-c1cc(NCCN2CCOCC2)ncn1	/	/	/	1%	12%	/
Cn1c(-c2cccs2)nc2ccccc21	0%	i	0%	?	-2%	i
CCOc1ccc(-c2cc3nc(C4CCN(C(=O)OC(C)(C)C)CC4)c(C(=O)Nc4c(C)cccc4C)cn3n2)cc1	/	i	/	13µM*	15µM*	i
CCC(C)C(=O)Nc1nc2ccc(OC)cc2s1 (stereo unspecified)	-2%	i	-2%	16µM*	?	i
Brc1ccccc1OCCCCn1cnc2ccccc21	-16%	?	?	10µM*	4.1µM*	5.2µM*
SMILES	HT1080NT lethal	KB-V1 MDR tox	HT1080 IDH1KD tx	TDP1 cell noCPT	TDP1 cell CPT	KB-3-1 cytotox
O=C(CSCc1nc2ccccc2[nH]1)N1CCN(c2cccc(Cl)c2)CC1	-2%	21µM*	-11%	?	23µM*	?
Cc1cc(F)ccc1NC(=O)c1cc(S(=O)(=O)N2CCc3ccccc32)cn1C	6%	?	-14%	26µM*	?	i
Cc1cc(C)c(S(=O)(=O)NCCc2cc3cc(C)c(C)cc3[nH]c2=O)c(C)c1	/	i	/	-22%	-10%	i
Cc1c(Cl)cc(C(C)C)c(O)c1CN1CCOCC1	-1%	i	-4%	-12%	-21%	i
CCOC(=O)c1c(N2C(=O)C=CC2=O)sc(C)c1C	4µM*	i	5µM*	2.6µM*	1.2µM*	i
CCSc1ncc(Cl)c(C(=O)Nc2sc3c(c2C(=O)NCCOC)CCCC3)n1	/	i	/	?	-9%	i
CCc1cc(C(=O)c2ccccc2)c(N)s1	-3%	i	-10%	?	26µM*	i
COc1cc(NCCCn2cnc3c(OC)ncnc32)cc(OC)c1OC	-8%	?	1%	-9%	-14%	i
O=C(c1ccoc1)N1CCC2(CC1)Oc1ccc(Cl)cc1C(=O)C21CC(c2ccc(Cl)cc2)=NO1 (stereo unspecified)	-1%	i	-3%	?	21µM*	i
Cc1ccc2c(c1)c1c(n2CC(O)Cn2c(C)nc3ccccc32)/C(=N\O)CCC1 (stereo unspecified)	21µM*	?	?	23µM*	23µM*	?
CCc1ccc(CN(C)Cc2c(C(=O)N3CCOCC3)nc3c(C)cccn23)nc1	0%	i	-4%	?	?	i
O=C(CSc1nc2ccc(Nc3nc(N4CCOCC4)nc(N4CCOCC4)n3)cc2s1)Nc1ccccc1F	7%	2.6µM*	4%	5.8µM*	6.5µM*	13µM*
CC(=O)Nc1ccccc1C(=O)N1CC2(C)CC1CC(C)(C)C2 (stereo unspecified)	8%	i	1%	-1%	-5%	i
COc1ccc(-n2nnc(-c3nc(-c4cccs4)no3)c2N)cc1OC	/	/	/	-7%	12%	/
COc1ccccc1-c1noc2c1C(=O)NCC2	8%	i	5%	-27%	-17%	i
